# Values joined by “and” are separate entries in the source; they are usually repeats but may differ in a detail not shown here. Equal entries are not always repeated. Records with an inconclusive call do not appear. A call without a number means that no potency is given here. Active and inactive are the calls of the source. Unless noted, the call rests on the fitted dose curve; in most records, active means well fitted curve in the direction sought with a large enough effect; inconclusive means small, poorly fitted or top-dose-only effect, or another doubt; inactive means no such curve, though single readings can be large; an effect the other way counts as inactive or inconclusive.
# How the values were obtained:
# [1] = Primary qHTS for small molecule stabilizers of the endoplasmic reticulum resident proteome: Secreted ER Calcium Modulated Protein (SERCaMP) assay (AID 1508630)
# Method in brief: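 The SH-SY5Y reporter protocol was run at 3 concentrations up to 38.3 uM (primary) or 11 concentrations (follow-up): 16 h compound, 100 nM thapsigargin for 4 h, then extracellular luciferase luminescence.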
# [2] = target: Cytochrome P450 2D6 (Homo sapiens) (UniProt P10635); assay: Cytochrome P450 family 2 subfamily D member 6 (CYP2D6) small molecule antagonists: luciferase biochemical (cell-free) qHTS assay (AID 1645840; active means well fitted curve in the direction sought with a large enough effect in the repeat runs; an effect the other way counts as inactive or inconclusive; further: nearly all actives have a fitted effect of over 55% in size; further: potency means the concentration at half of the fitted maximal effect)
# Method in brief: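 P450-Glo CYP2D6 system: proluciferin substrate converted by enzyme to luciferin, read by luminescence proportional to activity. Enzyme-substrate mix with compound 10 min at room temperature, then NADPH regeneration 1 h before detection reagent.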
# [3] = target: Cytochrome P450 2C9 (Homo sapiens) (UniProt P11712); assay: Cytochrome P450 family 2 subfamily C member 9 (CYP2C9) small molecule antagonists: luciferase biochemical (cell-free) qHTS assay (AID 1645842; active means well fitted curve in the direction sought with a large enough effect in the repeat runs; an effect the other way counts as inactive or inconclusive; further: nearly all actives have a fitted effect of over 55% in size; further: potency means the concentration at half of the fitted maximal effect)
# Method in brief: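 P450-Glo CYP2C9 system: proluciferin substrate with enzyme in mix containing 0.4% BSA, 10 min at room temperature, then NADPH regeneration solution added and incubated 1 h at 37C. Detection reagent stopped reaction; luminescence read after 20 min as RLU.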
# [4] = Primary qHTS for inhibitors of nuclear receptor binding SET domain protein 2 (NSD2) in an isogenic RCH-ACV NSD2 p.E1099K mutant (9B) (AID 1645876); further: nearly all actives have a fitted effect of over 70% in size; further: potency means the concentration at half of the fitted maximal effect
# [5] = Primary qHTS for inhibitors of nuclear receptor binding SET domain protein 2 (NSD2) in an RCH-ACV wild type WT cells (2C) (AID 1645877); further: nearly all actives have a fitted effect of over 70% in size; further: potency means the concentration at half of the fitted maximal effect
# [6] = target: Cytochrome P450 3A4 (Homo sapiens) (UniProt P08684); assay: Cytochrome P450 family 3 subfamily A member 4 (CYP3A4) small molecule antagonists: luciferase qHTS assay (AID 1645841; active means well fitted curve in the direction sought with a large enough effect in the repeat runs; an effect the other way counts as inactive or inconclusive; further: nearly all actives have a fitted effect of over 45% in size)
# Method in brief: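 Luminescent CYP3A4 activity readout: compounds plus enzyme-substrate mix 10 min at room temperature, reaction started with NADPH regenerating system for 1 h, stopped with detection reagent, read after 20 min. Ketoconazole served as control.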
# [7] = A High-Content qHTS Against Drug Library for the Identification of Small Molecules that Inhibit DYT1 Early Onset Primary Dystonia-Associated Cell Pathology (AID 1645839; calls by dose curve; further: series mostly up to about 46 µM)
# Method in brief: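 High-content imaging quantified EGFP-TorsinA mislocalization in HEK293-derived cells inducibly expressing DYT1 mutant torsinA, after 48 h exposure to compound given together with tetracycline induction. Cell count served as a toxicity channel alongside %pathology.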
# Papain (Carica papaya) = Papain (Carica papaya) (UniProt P00784); assay: Primary qHTS assay for inhibitors of the protease papain (AID 1645873);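 further: papain turnover of Z-FR-AMC read as the AMC fluorescence gain over 10 min; series mostly up to about 50 µM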
# Sequence of Papain (Carica papaya) (P00784 whole entry, looked up): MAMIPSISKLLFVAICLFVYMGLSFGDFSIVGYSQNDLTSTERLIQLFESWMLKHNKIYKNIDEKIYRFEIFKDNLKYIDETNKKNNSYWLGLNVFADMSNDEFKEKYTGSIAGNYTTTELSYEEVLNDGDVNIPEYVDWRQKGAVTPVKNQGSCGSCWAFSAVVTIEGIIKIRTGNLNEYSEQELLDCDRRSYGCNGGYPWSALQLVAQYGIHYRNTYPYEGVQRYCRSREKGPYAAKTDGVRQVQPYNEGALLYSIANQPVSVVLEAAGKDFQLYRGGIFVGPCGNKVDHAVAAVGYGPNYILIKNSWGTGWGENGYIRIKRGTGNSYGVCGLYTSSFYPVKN
# Sequence of Cytochrome P450 2D6 (Homo sapiens) (P10635 whole entry, looked up): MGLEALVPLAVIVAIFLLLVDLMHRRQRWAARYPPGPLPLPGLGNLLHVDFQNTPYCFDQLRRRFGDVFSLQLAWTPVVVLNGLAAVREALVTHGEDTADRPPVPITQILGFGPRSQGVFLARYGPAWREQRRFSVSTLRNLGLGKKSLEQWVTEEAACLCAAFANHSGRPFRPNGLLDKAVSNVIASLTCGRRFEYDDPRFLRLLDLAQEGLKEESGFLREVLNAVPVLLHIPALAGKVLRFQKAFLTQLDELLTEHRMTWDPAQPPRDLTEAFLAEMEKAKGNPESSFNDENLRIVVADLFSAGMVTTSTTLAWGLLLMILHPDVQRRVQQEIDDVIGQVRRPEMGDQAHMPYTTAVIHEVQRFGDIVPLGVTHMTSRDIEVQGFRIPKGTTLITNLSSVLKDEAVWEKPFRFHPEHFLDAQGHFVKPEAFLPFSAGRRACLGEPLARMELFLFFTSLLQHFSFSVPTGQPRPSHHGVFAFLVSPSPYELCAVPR
# Sequence of Cytochrome P450 2C9 (Homo sapiens) (P11712 whole entry, looked up): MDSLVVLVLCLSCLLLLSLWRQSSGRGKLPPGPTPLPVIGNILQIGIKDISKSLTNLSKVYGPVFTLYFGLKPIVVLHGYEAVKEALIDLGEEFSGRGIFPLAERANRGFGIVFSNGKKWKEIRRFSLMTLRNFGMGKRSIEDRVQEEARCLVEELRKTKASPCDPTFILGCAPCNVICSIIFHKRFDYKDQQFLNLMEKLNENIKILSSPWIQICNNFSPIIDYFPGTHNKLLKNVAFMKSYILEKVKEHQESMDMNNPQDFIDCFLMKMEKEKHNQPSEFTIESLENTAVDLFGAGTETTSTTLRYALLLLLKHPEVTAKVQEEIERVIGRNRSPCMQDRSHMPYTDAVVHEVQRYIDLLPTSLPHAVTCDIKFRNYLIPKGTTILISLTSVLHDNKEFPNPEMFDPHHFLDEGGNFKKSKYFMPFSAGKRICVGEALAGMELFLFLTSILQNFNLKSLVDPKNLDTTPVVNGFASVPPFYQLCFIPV
# Sequence of Cytochrome P450 3A4 (Homo sapiens) (P08684 whole entry, looked up): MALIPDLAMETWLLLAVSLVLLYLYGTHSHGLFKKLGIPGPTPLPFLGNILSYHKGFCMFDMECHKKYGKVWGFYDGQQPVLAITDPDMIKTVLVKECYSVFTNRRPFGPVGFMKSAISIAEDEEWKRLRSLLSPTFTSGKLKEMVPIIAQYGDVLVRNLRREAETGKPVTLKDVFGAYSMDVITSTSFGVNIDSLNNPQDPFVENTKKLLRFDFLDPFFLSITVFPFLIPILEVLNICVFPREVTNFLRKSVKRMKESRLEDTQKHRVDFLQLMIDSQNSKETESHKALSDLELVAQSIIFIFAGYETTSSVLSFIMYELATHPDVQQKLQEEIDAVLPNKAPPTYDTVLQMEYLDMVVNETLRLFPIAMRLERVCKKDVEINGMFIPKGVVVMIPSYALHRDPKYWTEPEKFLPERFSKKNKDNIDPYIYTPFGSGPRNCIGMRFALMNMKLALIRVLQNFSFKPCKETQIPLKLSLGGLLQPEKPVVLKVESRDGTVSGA
compound,measurement,setting,value
C/C=C(/C(=C/C)c1ccc(O)cc1)c1ccc(O)cc1,Potency,[1],inactive
same,Potency,[2],24.5 µM (active)
same,Potency,[3],17.4 µM (active)
same,Potency,[4],14.8 µM (active)
same,Potency,[5],10.5 µM (active)
O=C(CCN1CCC(c2ccccc2)C1)c1ccc2c(c1)OCCO2 (centres undefined),Potency,[1],inactive
same,Potency,[2],0.977 µM (active)
same,outcome,[6],inactive
same,Potency,[3],inactive
same,Potency,[4],2.37 µM (active)
same,Potency,[5],2.99 µM (active)
O=c1c(-c2ccccc2)c1-c1ccccc1,Potency,[1],inactive
same,Potency,[2],inactive
Cc1c(C)n(CCN(C)C)c2ccc(C(=O)OCCN(C)C)cc12,Potency,[1],inactive
same,Potency,[2],inactive
same,Potency,[3],inactive
c1ccc(OCc2ccc(CCCN3CCOCC3)cc2)cc1,Potency,[1],inactive
same,Potency,[2],6.92 µM (active)
same,Potency,[3],inactive
Oc1c(Cl)cc(Cl)cc1Sc1cc(Cl)cc(Cl)c1O,Potency,[1],inactive
same,Potency,[2],12 µM (active)
same,Potency,[3],6.01 µM (active)
CN=C(NC#N)NCCSCc1csc(N=C(N)N)n1,Potency,[1],inactive
same,Potency,[7],inactive
same,Potency,[4],inactive
same,Potency,[5],inactive
CC(=O)N(O)CCCCCNC(=O)CCC(=O)N(O)CCCCCNC(=O)CCC(=O)N(O)CCCCCN,Potency,[1],inactive
same,Potency,[2],inactive
same,Potency,[3],inactive
same,Potency,[4],7.5 µM (active) and 5.25 µM (active)
same,Potency,[5],4.73 µM (active) and 4.68 µM (active)
CN(C)/N=N/c1nc[nH]c1C(N)=O,Potency,[1],inactive
same,Potency,[7],inactive
same,Potency,[4],inactive
same,Potency,[5],inactive
N[C@H](CO)C(=O)O,Potency,[1],inactive
same,Potency,[2],inactive
same,Potency,[3],inactive
same,Potency,Papain (Carica papaya),inactive
CC(=O)OCC(=O)NCCCOc1cccc(CN2CCCCC2)c1,Potency,[1],inactive
same,Potency,[7],inactive
same,Potency,[3],inactive
same,Potency,[4],inactive
same,Potency,[5],inactive
Cc1cc(N)c2cc(NC(=O)Nc3ccc4nc(C)cc(N)c4c3)ccc2n1,Potency,[1],inactive
same,Potency,[2],8.71 µM (active)
same,Potency,[3],inactive
COC(=O)[C@@H]1CC2=CC(=O)CC[C@]2(C)[C@@]23O[C@@H]2C[C@@]2(C)[C@@H](CC[C@@]24CCC(=O)O4)[C@H]13,Potency,[1],inactive
same,Potency,[7],inactive
same,Potency,[3],inactive
same,Potency,[4],inactive
same,Potency,[5],inactive
CCCCOc1ccc(OCCCN2CCOCC2)cc1,Potency,[1],inactive
same,Potency,[2],13.8 µM (active)
same,Potency,[3],inactive
CC(C)(C)CC(C)(C)c1ccc(O)c(Cc2ccc(Cl)cc2Cl)c1,Potency,[1],inactive
same,Potency,[2],19.5 µM (active)
same,Potency,[3],3.09 µM (active)
same,Potency,[4],inactive

# Reference: PubChem BioAssay (NCATS)
